HePTP inhibitor: inhibitors of human HePTP phosphatase, primary screen, biochemical, absorbance, leukemia target; recombinant HePTP phosphatase activity, OD absorbance; Tyrosine-protein phosphatase non-receptor type 7 (Homo sapiens), P35236; AID 521, 2006; 110,000 compounds, 0.64% hits; inhibition, % at 20 µM; in the data active = inhibition above about 50%;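 note: plate controls were vehicle for no effect and reference inhibitor for full effect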
Target sequence (P35236 whole entry, looked up): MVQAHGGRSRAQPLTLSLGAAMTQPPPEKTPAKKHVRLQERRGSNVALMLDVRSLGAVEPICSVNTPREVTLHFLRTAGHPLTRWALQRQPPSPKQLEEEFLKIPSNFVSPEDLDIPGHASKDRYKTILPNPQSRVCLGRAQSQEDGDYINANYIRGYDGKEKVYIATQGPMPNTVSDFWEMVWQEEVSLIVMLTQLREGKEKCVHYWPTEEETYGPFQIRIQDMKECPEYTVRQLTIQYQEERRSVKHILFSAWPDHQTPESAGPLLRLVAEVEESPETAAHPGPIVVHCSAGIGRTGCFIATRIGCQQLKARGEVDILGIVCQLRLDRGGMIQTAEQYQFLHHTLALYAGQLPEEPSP
FXIa inh mix: FXIa protease inhibitors in compound pools, primary screen, biochemical, 10-compound mixtures | Coagulation factor XI (Homo sapiens), P03951 | purified FXIa, fluorogenic substrate, pooled mixtures | inhibition, % at 5 µM | 62,000 compounds, 0.19% hits | AID 680, 2007;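 note: each value is inhibition by a whole ten-compound pool holding the compound; 0% = enzyme with no mixture and 100% = wells lacking enzyme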
CatG inh: human cathepsin G inhibitors, primary screen, biochemical, pooled compound mixtures, AMC fluorescence; P08311; 62,000 compounds, 0.2% hits; AID 581, 2007; purified enzyme, AMC-tetrapeptide fluorescence; inhibition, % at 5 µM (by protocol);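 active = inhibition above 20% in each of the two mixture wells holding the compound; inactive = inhibition of 20% or less in either well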;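 note: 0% = enzyme control without mixture and 100% = blank lacking enzyme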
PLAP activator: PLAP enzyme activators, biochemical, luminescence, HTS. Alkaline phosphatase, placental type (Homo sapiens), P05187. purified PLAP enzyme, luminescent substrate read-out; stronger effect = higher value. activation fold at 20 µM. 96,000 compounds, 1.2% hits. AID 696, 2007; in the data active = activation fold above about 2
C1s inh: complement C1s protease inhibitors, primary screen, biochemical, 10-compound mixtures; mean inhibition % of two 10-compound mixtures (stronger effect = higher value), % at 5 µM (by protocol); purified C1s, fluorogenic AMC substrate, pooled mixtures; Complement C1s subcomponent (Homo sapiens), P09871; 62,000 compounds, 0.16% hits;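 active = inhibition above 20% in each of the two 10-compound mixture wells holding the compound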;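 note: 0% = enzyme wells lacking compound mixture and 100% = no-enzyme blank wells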
FXIIa mix inh: human factor XIIa inhibitors, primary screen, biochemical, pooled compound mixtures, fluorogenic substrate; Coagulation factor XII (Homo sapiens), P00748; purified FXIIa; inhibition, % at 5 µM; 62,000 compounds, 0.2% hits; AID 684, 2007;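 note: 0% = enzyme without compound and 100% = no enzyme blank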
* marks the source's active call; other numbers are inactive results; / = not tested or not shown. Hits are enriched below; roughly 1.4% of the tested compounds scored in any of these assays. Cut-off read from the data, not from the text of the source, unless noted: active = inhibition above about 20% (passing the limit was not always enough); inactive = the rest.

SMILES	HePTP inhibitor	FXIa inh mix	CatG inh	PLAP activator	C1s inh	FXIIa mix inh
CCOc1ccc(Br)cc1C=Nc1c(C)n(C)n(-c2ccccc2)c1=O	10	/	/	/	/	/
CC(=O)Nc1ccc2c(c1)C1C=CCC1C(c1ccccc1F)N2 (centres undefined)	2	/	/	/	/	/
COc1ccc(NCc2nnc(SCC(=O)Nc3cc(C(F)(F)F)ccc3Cl)o2)cc1	6	1	10	2.3*	9	-15
CCN(CC)S(=O)(=O)c1ccc(NC(=O)CCC2CCCCC2)cc1	/	/	/	2.9*	/	/
N#C/C(=C(/O)CN1C(=O)c2ccccc2C1=O)c1nc2ccccc2[nH]1	5	-2	-1	2.1*	-15	1
Cc1cc(C)c(S(=O)(=O)Nc2ccc[nH]c2=O)c(C)c1	1	8	2	2*	-25	-16
O=C(O)c1cccc(N2C(=O)c3ccc(OCCOc4ccc5c(c4)C(=O)N(c4cccc(C(=O)O)c4)C5=O)cc3C2=O)c1	104*	/	/	/	/	/
O=C(Nc1nnc(COc2ccc(C3CCCCC3)cc2)s1)c1ccccc1	5	/	/	/	/	/
CCN(CC(=O)Nc1cccc(Br)c1)Cc1nc2ccccc2c(=O)[nH]1	/	/	/	0.9	/	/
CCOc1ccc2[nH]c(=O)c(C(c3nnnn3C3CCCCC3)N3CCN(CC)CC3)cc2c1 (centres undefined)	9	10	1	1.5	-10	-18
COc1ccccc1NC(=S)NNC(=O)c1nn(C)c(C)c1Cl	/	/	/	2.1*	/	/
COc1cccc(/C=N/NC(=O)c2ccc(-c3ccccc3)cc2)c1O	/	/	/	2.1*	/	/
CCCCCCCCCOC(=O)C(CC(=O)O)N1CCOCC1 (centres undefined)	/	/	/	2*	/	/
Cc1cccc(NC(=O)c2cnccn2)c1	60*	/	/	/	/	/
CCN(CC(=O)Nc1ccc2c(c1)CCC2)Cc1nc2ccccc2c(=O)[nH]1	8	4	-6	2.6*	9	4
CCC(=O)N1c2ccccc2NC2=C(C(=O)CC(c3ccccc3)C2)C1c1ccc(F)cc1 (centres undefined)	0	/	/	/	/	/
O=C(Nc1ccc(Br)cc1C(=O)O)c1ccc2c(c1)C(=O)N(C1CCCCC1)C2=O	-1	/	/	/	/	/
CC1=NN(c2nc(C)cc(C)n2)C(=O)C1CCC(C)C (centres undefined)	/	/	/	2.3*	/	/
O=C1C(Cl)=CC(=NS(=O)(=O)c2ccccc2)C=C1Cl	87*	/	/	/	/	/
COc1ccc(N2CCN(CC(O)COc3ccc4c(c3)CCC4)CC2)cc1 (centres undefined)	/	/	/	2*	/	/
COc1ccc(N2C(=O)C(Cl)=C(Nc3ccc(F)cc3)C2=O)cc1	-8	/	/	/	/	/
CC1=C(C(=O)Nc2ccc(Cl)cc2)C(c2ccc(Cl)cc2)NC(=O)N1 (centres undefined)	10	/	/	/	/	/
COc1ccc(C(=O)N2N=C3CC(C)(C)OCC3C2c2ccc(OC)cc2)cc1 (centres undefined)	-3	/	/	/	/	/
COC(=O)c1ccc(NC(=O)CN(C2CCCCC2)S(C)(=O)=O)cc1	-2	-1	-1	2*	3	10
O=C(Nc1ccccc1C(=O)O)c1cccc(N2C(=O)c3ccccc3C2=O)c1	10	/	/	/	/	/
SMILES	HePTP inhibitor	FXIa inh mix	CatG inh	PLAP activator	C1s inh	FXIIa mix inh
Cc1ccc(O)c(-c2cc(C(=O)NCc3ccncc3)[nH]n2)c1	4	8	-1	2.9*	2	2
COc1ccc(NCc2nnc(SCC(=O)Nc3cc(C)cc(C)c3)o2)cc1	1	13	12	1.1	14	-2
COc1cc(/C=C2\C(=O)N(c3cccc(C(=O)O)c3)N=C2C)ccc1O	24	/	/	/	/	/
COc1ccc(NC(=O)C(=O)N/N=C/c2ccc(O)c(OC)c2)cc1	-2	/	/	/	/	/
COc1ccc(CNc2ccc3cn[nH]c3c2)c(OC)c1OC	13	8	0	2*	2	4
c1ccc(-c2csc(NNC3=NCCCCC3)n2)cc1	/	/	/	2.1*	/	/
CCOC(=O)c1[nH]c(=O)[nH]c1COC(=O)c1cc2ccccc2o1	0	6	9	2.2*	13	3
CS(=O)(=O)N(CC(=O)Nc1ccc(Oc2ccccc2)cc1)c1ccc(Br)cc1	-12	/	/	/	/	/
CCOc1ccc(NC(=O)C2C3/C=C\CCCCC32)cc1 (centres undefined)	-20	/	/	/	/	/
Cc1c(NC(=O)CSc2nc3ccccc3[nH]2)c(=O)n(-c2ccccc2)n1C	2	2	3	2.2*	-3	16
Cc1cccc(N2CCN(CC(=O)Nc3nccs3)CC2)c1C	/	/	/	2.3*	/	/
CCOc1cc(/C=C2/C(=N)N3N=C(CC)SC3=NC2=O)ccc1OC(=O)c1cccc([N+](=O)[O-])c1	103*	/	/	/	/	/
Cc1cccc(N2C(=O)c3ccc(-c4nc5ccccc5c(=O)o4)cc3C2=O)c1	-18	/	/	/	/	/
CCOc1ccc2nc(NC(=O)C(CCSC)NS(=O)(=O)c3cccs3)sc2c1 (centres undefined)	-7	-1	-9	2.4*	-51	-1

Screens deposited in PubChem BioAssay by several laboratories.
